Assay results published in PubChem BioAssay (NCATS).
Unmarked numbers belong to inactive results. Records with an inconclusive call do not appear. Entries that show only a call come without a potency. Calls of active or inactive are those of the source. Calls come from the whole dose curve; as a rule, active = well fitted curve in the direction sought with a large enough effect; inconclusive = small, poorly fitted or top-dose-only effect, or another doubt; inactive = no such curve, though single readings can be large; an effect the other way counts as inactive or inconclusive.

What was measured:
[1] = molecular target: Glutathione peroxidase 1 (Homo sapiens) (UniProt P07203); test: Primary qHTS Assay for Inhibitors of Recombinant Selenoprotein Glutathione Peroxidase 1 (GPX1) (AID 1845191); note: nearly all actives have a fitted effect of over 65% in size
Chain of Glutathione peroxidase 1 (Homo sapiens) (P07203 whole entry, looked up): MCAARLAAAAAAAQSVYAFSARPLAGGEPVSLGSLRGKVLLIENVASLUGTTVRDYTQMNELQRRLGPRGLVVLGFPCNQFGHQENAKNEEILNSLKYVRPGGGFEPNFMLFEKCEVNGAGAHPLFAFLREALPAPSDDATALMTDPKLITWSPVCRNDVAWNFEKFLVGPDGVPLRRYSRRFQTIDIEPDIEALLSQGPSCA
Outline: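 GR-coupled readout: NADPH consumption tracked by fluorescence, ex 340/em 450 nm, at t=0 and after 15 min at RT. Final mix 10 nM GPX1, 1 mM GSH, 0.5 mM CHP, 0.5 mM NADPH, 100 nM GR, 0.01% BSA, following 30 min enzyme–compound preincubation.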

[2] = molecular target: Phospholipid hydroperoxide glutathione peroxidase GPX4 (Homo sapiens) (UniProt P36969); test: Primary qHTS Assay for Inhibitors of Recombinant Selenoprotein Glutathione Peroxidase 4 (GPX4) (AID 1845192); note: nearly all actives have a fitted effect of over 65% in size; for activity change, negative = inhibition: series mostly up to about 50 µM
Chain of Phospholipid hydroperoxide glutathione peroxidase GPX4 (Homo sapiens) (P36969 whole entry, looked up): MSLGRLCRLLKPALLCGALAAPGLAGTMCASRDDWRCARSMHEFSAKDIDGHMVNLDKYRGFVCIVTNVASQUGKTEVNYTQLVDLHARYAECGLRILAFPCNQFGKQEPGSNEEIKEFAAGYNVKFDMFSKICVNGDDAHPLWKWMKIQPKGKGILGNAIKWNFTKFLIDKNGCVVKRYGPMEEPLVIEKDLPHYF
Outline: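 Steps: GPX4 plus compound, 30 min RT; add GR/GSH/NADPH master mix; start with cumene hydroperoxide; read 340/450 nm fluorescence at 0 and 15 min. Finals were 200 nM GPX4, 1 mM GSH, 0.5 mM CHP, 0.5 mM NADPH, 100 nM GR.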

[3] = molecular target: Luciferin 4-monooxygenase (Photinus pyralis) (UniProt P08659); test: Primary firefly luciferase (FLuc) qHTS assay for identification of artifact compounds. (AID 1845220); note: nearly all actives have a fitted effect of over 60% in size; note: potency is the fitted concentration of half-maximal effect; for activity change, negative = inhibition: series mostly up to about 54 µM
Outline: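 Enzymatic FLuc inhibition assay: compounds pre-exposed to luciferin/ATP (10 uM each) for 15 min, then purified P. pyralis enzyme at 10 nM added. Read-out: luminescence at 5 min.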

[4] = Primary fluorescence-based thiol-reactive (MSTI) qHTS assay for identification of artifact compounds. (AID 1845221); note: nearly all actives have a fitted effect of over 65% in size; note: potency is the fitted concentration of half-maximal effect;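 for activity change, negative = thiol reactive: series mostly up to about 54 µM; thiol-reactive compounds lower the probe fluorescence signal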
Outline: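 MSTI probe at 4 uM final in 2% DMSO/PBS pH 7.4; compounds, 1 h at room temperature in dark. Fluorescence Ex/Em 525/598 nm, normalised to Acetyl-MSTI and MSTI, fitted to 4-parameter Hill.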

[5] = test system: Nanoluciferase (engineered Oplophorus gracilirostris luciferase); test: Primary Nanoluciferase (NLuc) qHTS assay for identification of artifact compounds. (AID 1845222);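 note: NLuc secreted into diluted conditioned medium of S16 cells; series mostly up to about 54 µM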
Outline: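 S16 cell supernatant NLuc, 1:55; cpds qHTS; 15 min RT dark; Nano-Glo substrate 1:100, 5 min; luminescence; Hill fit of % inhibition.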

[6] = Primary redox qHTS assay for identification of artifact compounds. (AID 1845223)
Outline: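 Redox-cycling detection via DTT (250 uM final) oxidation coupled to Amplex Red (25 uM)/HRP (250 mU/mL) in HBSS. 15 min preincubation plus 30 min after DTT, room temperature. Ex/Em 525/598 nm; 4-parameter Hill fit against DMSO and 10 uM DA3003.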

Row | Structure (SMILES) | Potency [1] | Potency [2] | Potency [3] | Potency [4] | Potency [5] | Potency [6] | outcome [3] | activity change, negative = thiol reactive [4] | activity, negative = inhibition [5] | redox activity (% of DA3003) [6] | activity change, negative = inhibition [3]
1 | C=C1CCC2C(C)(C)CCC[C@]2(C)[C@H]1CC/C(C)=C/C(=O)O (stereo not given in full) | inactive | inactive | inactive | inactive | inactive | inactive |  |  |  |  | 
2 | CC(=O)OCC(Cc1ccccc1)NC(=O)C(Cc1ccccc1)NC(=O)c1ccccc1 (stereo not given) | inactive | inactive | inactive | inactive | inactive | inactive |  |  |  |  | 
3 | C=C1CC[C@@H]2[C@@](C)(CO[C@@H]3O[C@H](CO)[C@@H](O)[C@H](O)[C@H]3O)[C@H](O)CC[C@@]2(C)[C@@H]1CC/C(C)=C/CO[C@@H]1O[C@H](CO)[C@@H](O)[C@H](O)[C@H]1O | inactive | inactive | inactive | inactive | inactive | inactive |  |  |  |  | 
4 | CCC(C)C(=O)OC[C@H]1O[C@H](O[C@H]2O[C@H](CO)[C@@H](O)[C@H](O)[C@H]2O)[C@H](O)[C@@H](O)[C@@H]1O (stereo not given in full) | inactive | inactive | inactive | inactive | inactive | inactive |  |  |  |  | 
5 | O=C(OCc1ccccc1O[C@@H]1O[C@H](CO)[C@@H](O)[C@H](O)[C@H]1O)C1(O)C=CCCC1O (stereo not given in full) | inactive | inactive | inactive | 5.82 µM (active) | inactive | inactive |  |  |  |  | 
6 | C=C1C(OC(C)=O)[C@@]23CCC4[C@](C)(C(=O)O)CCC[C@@]4(C)[C@]2(O)CC[C@H]1C3 (stereo not given in full) | inactive | inactive | inactive | inactive | inactive | inactive |  |  |  |  | 
7 | COC(=O)[C@H](O)[C@H]1C(C)(C)[C@H](OC(C)=O)[C@@]2(O)C(=O)[C@]1(C)C1CC[C@]3(C)C(CC(=O)O[C@H]3c3ccoc3)[C@]13O[C@@H]32 (stereo not given in full) | inactive | inactive | inactive | inactive | inactive | inactive |  |  |  |  | 
8 | CC1(C)CC(NC(=O)C(=O)Nc2ccc(Cl)cc2)CC(C)(C)N1 | inactive | inactive | inactive | inactive | inactive | inactive |  |  |  |  | 
9 | COc1cc(O)cc2c1C(=O)OC(C)CCCCCCC2 (stereo not given) | inactive | inactive | inactive | 11.9 µM (active) | inactive | inactive |  |  |  |  | 
10 | CC1(C)C=Cc2c(ccc3c2N=C2C(C)(C)[C@@H]4C[C@]56CCCN5C(=O)[C@@]4(C[C@]23O)NC6=O)O1 | inactive | inactive | inactive | inactive | inactive | inactive |  |  |  |  | 
11 | COC(=O)C1=CO[C@@H](O[C@@H]2O[C@H](CO)[C@@H](O)[C@H](O)[C@H]2O)[C@@H]2[C@@H](CO)[C@@H](O)C(O)[C@H]12 (stereo not given in full) | inactive | inactive | inactive | inactive | inactive | inactive |  |  |  |  | 
12 | CC12CC34CC(O)C5C(CO)(CO)CC(=O)CC5(C)C3CC1C2C4 (stereo not given) | inactive | inactive | inactive | inactive | inactive | inactive |  |  |  |  | 
13 | C=C1CCC(OC(C)=O)C2(C)CC3OC(=O)C(C)=C3CC12 (stereo not given) | inactive | inactive | inactive | inactive | inactive | inactive |  |  |  |  | 
14 | CC1=C[C@H](O)[C@H]2C(C)(C)CCC[C@]2(C)[C@@]1(O)CO | inactive | inactive | inactive | inactive | inactive | inactive |  |  |  |  | 
15 | CC1(C)CCCC2(C)c3c4c(c(=O)oc(=O)c3=CCC12)=CCC1C(C)(C)CCCC41C (stereo not given) | inactive | inactive | inactive | inactive | inactive | inactive |  |  |  |  | 
16 | NC(=O)[C@@H]1CC[C@H](c2ccc(OCc3ccccc3F)cc2)N1 | inactive | inactive | 10.7 µM (active) | inactive | inactive | inactive |  |  |  |  | 
17 | CNc1nc(Nc2cn(C(C)(C)C#N)nc2C)ncc1C(F)(F)F | inactive | inactive | inactive | inactive | inactive | inactive |  |  |  |  | 
18 | C#CCCCn1cc(-c2cccc3c2N[C@@H](C)CC(=O)N3)cn1 | inactive | inactive | inactive | inactive | inactive | inactive |  |  |  |  | 
19 | Cc1occc(=O)c1O[C@@H]1O[C@H](COC(=O)CC(C)(O)CC(=O)O)[C@@H](O)[C@H](O)[C@H]1O (stereo not given in full) | inactive | inactive | inactive | inactive | inactive | inactive |  |  |  |  | 
20 | CCOc1nc2c(N)ncnc2n1CC | inactive | inactive | inactive | inactive | inactive | inactive |  |  |  |  | 

Row | Structure (SMILES) | Potency [1] | Potency [2] | Potency [3] | Potency [4] | Potency [5] | Potency [6] | outcome [3] | activity change, negative = thiol reactive [4] | activity, negative = inhibition [5] | redox activity (% of DA3003) [6] | activity change, negative = inhibition [3]
21 | C=C[C@@]1(C)CCC2=C([C@H]1OC(C)=O)[C@H](OC(C)=O)CC1[C@](C)(C(=O)OC)CC[C@H](OC(C)=O)[C@]21C (stereo not given in full) | inactive | inactive | inactive | inactive | inactive | inactive |  |  |  |  | 
22 | CC1OC(O[C@H]2CC[C@@]3(C)C(CC[C@]4(C)C3CC=C3C5CC(C)(C)CC[C@]5(C(=O)OC5OC(CO)C(OC6OCC(OC7OCC(O)C(O)C7O)C(O)C6O)C(O)C5O)CC[C@]34C)C2(C)C)C(O)C(O)C1OC1OC(CO)C(O)C(OC2OC(CO)C(O)C(O)C2O)C1O (stereo not given in full) | inactive | inactive |  |  |  |  | inactive [at 11.6 µM] | 250% [at 11.5 µM] | 0.21% [at 11.6 µM] | 2.88% [at 11.5 µM] | 
23 | C/C=C(/C)C(=O)OC1CC(C)(C)CC2C3=CCC4C5(C)CCC(OC6OC(C)C(OC7OC(C(=O)O)C(O)C(OC8OC(CO)C(O)C(O)C8OC8OC(CO)C(O)C(O)C8O)C7O)C(O)C6O)C(C)(C)C5CCC4(C)C3(C)C(OC(=O)/C=C/C=C/C=C/CCC)C(OC(C)=O)C12CO (stereo not given) | inactive | inactive |  |  |  |  |  | 260% [at 11.5 µM] | -1.65% [at 11.6 µM] | 13.7% [at 11.5 µM] | 1.89% [at 11.6 µM]
24 | CC1(C)CC[C@]2(C(=O)O[C@@H]3O[C@H](CO)[C@@H](O)[C@H](O)[C@H]3O)CC[C@]3(C)C(=CCC4[C@@]5(C)C[C@H](O)[C@H](O[C@@H]6O[C@H](C(=O)O)[C@@H](O)[C@H](O)[C@H]6O)[C@@](C)(CO)C5CC[C@]43C)C2C1 (stereo not given in full) | inactive | inactive |  |  |  |  | inactive [at 11.6 µM] | 8.46% [at 11.5 µM] | 1.06% [at 11.6 µM] | -11.2% [at 11.5 µM] | 
25 | C=Cc1ccc(O[C@@H]2O[C@H](CO[C@@H]3O[C@@H](C)[C@H](O)[C@@H](O)[C@H]3O)[C@@H](O)[C@H](O)[C@H]2O)cc1 | inactive | inactive | inactive | 11.6 µM (active) | inactive | inactive |  |  |  |  | 
26 | COc1cc(C(CO)CO[C@@H]2O[C@H](CO)[C@@H](O)[C@H](O)[C@H]2O)ccc1O (stereo not given in full) | inactive | inactive | inactive | inactive | inactive | inactive |  |  |  |  | 
27 | CC(C)[C@](O)(c1ccc2cc(OC(F)F)c(OC(F)F)cc2c1)c1cn[nH]n1 | inactive | inactive | inactive | inactive | inactive | inactive |  |  |  |  | 
28 | O=C(COCC(=O)N1CCN(C(c2ccccc2)c2ccccc2)CC1)Nc1ccc(Cl)cc1C(=O)O | inactive | inactive | inactive | inactive | inactive | inactive |  |  |  |  | 
29 | CC[C@H](NC(=O)c1c(O)c(-c2ccccc2)nc2ccccc12)c1ccccc1 | inactive | inactive | inactive | 2.67 µM (active) | inactive | inactive |  |  |  |  | 
30 | C[C@@H]1O[C@@H](O[C@H]2[C@@H]3C=CO[C@@H](O[C@@H]4O[C@H](CO)[C@@H](O)[C@H](O)[C@H]4O)[C@@H]3[C@@]3(CO)O[C@@H]23)[C@H](O)[C@H](OC(=O)/C=C/c2ccc(O)cc2)[C@H]1OC(=O)/C=C/c1ccc(O)cc1 | inactive | inactive | inactive | inactive | inactive | inactive |  |  |  |  | 
31 | Cc1cn2cc(CC(=O)N3CCC4(CC3)CN(Cc3ccc(-n5nccn5)cc3Cl)C4)nc2s1 | inactive | inactive | inactive | inactive | inactive | inactive |  |  |  |  | 
32 | COc1ccc([C@H]2OC[C@H]3[C@@H]2CO[C@@H]3c2ccc(O[C@@H]3O[C@H](CO)C(O)[C@H](O)[C@H]3O)c(OC)c2)cc1OC (stereo not given in full) | inactive | inactive | inactive | inactive | inactive | inactive |  |  |  |  | 
33 | CN[C@H](CNC(=O)N1CCC[C@@H]([C@@H](OCCNC(=O)OC)c2cccc(Cl)c2)C1)C[C@H]1CCCOC1 | inactive | inactive | inactive | inactive | inactive | inactive |  |  |  |  | 
34 | CC(=O)OC/C(=C/C(=O)O)CC[C@@H]1C(C)=CC(=O)[C@@H]2C(C)(C)CCC[C@@]12C | inactive | inactive | inactive | inactive | inactive | inactive |  |  |  |  | 
35 | c1ccc2c(Nc3nnc(-c4ccncc4)s3)cccc2c1 | inactive | inactive | 7.57 µM (active) | inactive | inactive | inactive |  |  |  |  | 
36 | CC(=O)/C=C/C1C(C)CC(O[C@@H]2O[C@H](CO)[C@@H](O)[C@H](O)[C@H]2O)CC1(C)C (stereo not given in full) | inactive | inactive | inactive | 14.7 µM (active) | inactive | inactive |  |  |  |  | 
37 | O=C(NC/C=C/CN1CCN(c2cccc(Cl)c2Cl)CC1)c1ccc(-c2ccccn2)cc1 | inactive | inactive | inactive | inactive | inactive | inactive |  |  |  |  | 
38 | CC1(C)CC[C@]2(C(=O)O)CC[C@]3(C)C(=CCC4[C@@]5(C)C(=O)C[C@H](O)[C@@](C)(CO)C5CC[C@]43C)[C@@H]2C1 (stereo not given in full) | inactive | inactive | inactive | inactive | inactive | inactive |  |  |  |  | 
39 | COCC1OC(n2cnc3c(=O)[nH]cnc32)C(O)C1O (stereo not given) | inactive | inactive | inactive | inactive | inactive | inactive |  |  |  |  | 
40 | COc1cc(/C=C/C(=O)OC[C@H]2O[C@@H](OC3CC(C)=C(C(=O)O)C(C)(C)C3)[C@H](O)[C@@H](O)[C@@H]2O)cc(OC)c1O (stereo not given in full) | inactive | inactive | inactive | 3.27 µM (active) | inactive | inactive |  |  |  |  | 
